Source: PubChem BioAssay (several laboratories)
An excerpt weighted towards active compounds, which were near 10% of everything screened.
L major viab – inhibitors of Leishmania major promastigote growth | actives 9% (n = 200,000) | Leishmania major promastigotes, resazurin fluorescence viability | inhibition, % at 10 µM; in the data active = inhibition above about 50%;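 also: promastigotes grown with compound for 44 hours at 28 °C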
PTEN del growth – suppresses growth of cells with PTEN deletion | actives 1.2% (n = 140,000) | viability, % at 10 µM | HCT116 PTEN-null viability, CellTiter-Glo, 60 h; stronger effect = lower value;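 active = viability at or below a set limit, 4 SD under the median of all tested compounds, cut at about 3.7% in these data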;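 also: PTEN knockout HCT116 line with beta catenin targeted HCT116 as companion control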
ROMK mod – modulates human ROMK potassium channel activity. Tet-inducible ROMK, thallium flux fluorescence; actives lie on both sides. actives 2% (n = 130,000). P48048. B-score at 10 µM;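 active = signal ratio slope over the read window, or its plate-corrected B-score, at least 3 SD from the plate mean, either direction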;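 also: B-score of the F/F0 ratio slope over 7 to 12 s after thallium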
p97 inhibitor – blocks human p97 ATPase activity; recombinant p97 ATPase, Kinase-Glo ATP luminescence, 3 h; inhibition, % at 8 µM; actives 0.42% (n = 220,000); AID 1481; in the data active = inhibition above about 15%;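 also: 0% = DMSO vehicle and 100% = wells lacking enzyme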
Target sequence (P55072 whole entry, looked up): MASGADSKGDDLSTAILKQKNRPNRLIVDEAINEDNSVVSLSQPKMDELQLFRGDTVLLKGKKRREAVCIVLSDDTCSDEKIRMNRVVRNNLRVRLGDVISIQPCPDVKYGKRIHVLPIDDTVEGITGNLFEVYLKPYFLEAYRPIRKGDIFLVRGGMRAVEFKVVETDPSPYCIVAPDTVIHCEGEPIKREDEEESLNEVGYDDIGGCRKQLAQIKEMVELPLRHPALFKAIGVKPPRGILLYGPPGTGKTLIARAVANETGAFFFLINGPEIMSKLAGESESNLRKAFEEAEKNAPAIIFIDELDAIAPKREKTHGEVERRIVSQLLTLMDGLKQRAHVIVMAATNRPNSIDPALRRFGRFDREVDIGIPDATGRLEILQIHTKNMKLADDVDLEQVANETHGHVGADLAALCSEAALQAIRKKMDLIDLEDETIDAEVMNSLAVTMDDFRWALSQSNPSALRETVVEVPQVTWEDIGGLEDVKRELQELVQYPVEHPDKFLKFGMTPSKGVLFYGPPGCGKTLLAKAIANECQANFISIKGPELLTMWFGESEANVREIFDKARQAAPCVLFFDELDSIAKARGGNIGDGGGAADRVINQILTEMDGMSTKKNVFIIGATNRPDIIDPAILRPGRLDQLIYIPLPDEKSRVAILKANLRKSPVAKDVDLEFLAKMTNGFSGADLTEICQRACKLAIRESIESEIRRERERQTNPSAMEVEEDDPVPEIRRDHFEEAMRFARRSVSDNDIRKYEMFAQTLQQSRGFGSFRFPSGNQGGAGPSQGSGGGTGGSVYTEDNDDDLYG
INS promoter inh – TRM-6 insulin promoter activity inhibition; TRM-6 cells (human fetal islet line), insulin promoter-eGFP reporter, imaging; reporter expression induced with tamoxifen; inhibition, % at 2 µM; actives 0.9% (n = 130,000);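 active = inhibition above the mean plus 3 SD, with well images judged a real hit on visual review, cut at about 60% in these data, passing the limit was not always enough; inconclusive = inhibition over the cutoff but images rejected on review; inactive = inhibition not above the cutoff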
HCT116 bCat-KO – beta-catenin-lacking colon tumor cell growth suppression; HCT116 beta-catenin knockout viability, CellTiter-Glo, 60 h; stronger effect = lower value; viability, % at 10 µM; actives 1.5% (n = 140,000);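 active = viability at or under a set limit, the compound median less 4 SD, cut at about 6% in these data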;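 also: 0% = Hyamine 1622 control at 20 µM and 100% = untreated cell control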
ROMK hit retest – human ROMK channel modulation, retest confirmation | actives 54% (n = 3,000) | ROMK thallium flux, fluorescence ratio; stronger effect = lower value | normalized thallium flux (F/F0 slope) at 10 µM | shares compounds with ROMK mod | AID 1917;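 active = Flux at 10 µM at least 3 SD below or above vehicle control mean in one or both replicates; inconclusive = no clear call, values can overlap the other calls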
Numbers without * were called inactive; ? = inconclusive; . = not tested or not shown.

SMILES | L major viab | PTEN del growth | ROMK mod | p97 inhibitor | INS promoter inh | HCT116 bCat-KO | ROMK hit retest
Cc1c(C(c2ccc(F)cc2)c2c(O)c3ccccc3oc2=O)c(=O)n(-c2ccccc2)n1C (stereo not given) | -6 | 89 | 0.039 | 4 | -36 | 88 | .
CNC(=O)Nc1ccc(C(=O)N/N=C\C23CC[C@@H](O)CC2(O)CC[C@@H]2[C@@H]3CCC3(C)C(C4=CC(=O)OC4)CCC23O)cc1 (stereo not given in full) | . | . | . | 4 | . | . | ?
Oc1ccc(Br)cc1CN1CCN(c2ccccc2)CC1 | 11 | 88 | . | 0 | -20 | 90 | .
O=C(COc1ccccc1F)N1CCN(CCN2C(=O)c3cccc4cccc(c34)C2=O)CC1 | 44 | . | -0.04 | 1 | -7 | . | .
O=C(NCc1ccc(C(=O)N2CCC3(CC2)OCCO3)cc1)c1cccc(Br)c1 | 2 | 99 | . | 2 | -227 | 98 | .
Fc1ccc(CNCCc2ccccc2)cc1 | 0 | . | -0.28 | -2 | -64 | . | .
CN1C(=O)CN=C(c2ccccc2)c2cc([N+](=O)[O-])ccc21 | . | . | . | -1 | . | . | .
CC12CN3CCN(CC(C3)C1O)C2 (stereo not given) | -1 | 107 | . | 8 | 18 | 96 | 0.077
CCCC12CN3CC(CCC)(CN(C1)C3c1ccccn1)C2=O (stereo not given) | 18 | 88 | -0.2 | -3 | -64 | 88 | .
O=c1[nH]c(=O)n(-c2ccccc2F)c(O)c1C=NCCC1=CCCCC1 | 10 | . | -1.7 | -5 | -69 | . | .
Cc1nonc1OCCNCCNc1ccc([N+](=O)[O-])c2cccnc12 | 17 | 88 | -5.3* | -1 | -43 | 86 | 0.053*
Nc1c([N+](=O)[O-])cc(F)c(N2CCNCC2)c1Br | 4 | 91 | -3.6* | 5 | 0 | 87 | 0.055*
CCC(=NCc1ccco1)c1c(O)n(C2CCCCC2)c(=O)[nH]c1=O | 60* | 89 | -4* | 10 | -7 | 88 | 0.054*
CC12CC[C@H]3[C@@H](CCC4(O)C[C@H](O)CCC34/C=N/NC(=O)Cc3ccccc3)C1(O)CCC2C1=CC(=O)OC1 (stereo not given in full) | . | . | . | 0 | . | . | 0.085
CCc1nc(N2CCNCC2)c(C#N)c2c1CSC(C)(C)C2 | 9 | 77 | -3.7* | -1 | -32 | 80 | 0.075
CN(c1ccc(OCC(=O)N2CCN(C/C=C/c3ccccc3)CC2)cc1)S(=O)(=O)c1cccs1 | . | . | . | 4 | . | . | .
CCn1c(O)c(C=NCc2cccs2)c(=O)[nH]c1=O | -1 | 89 | . | 4 | -21 | 87 | .
O=C(COc1ccc(Cl)cc1)N1CCN(Cc2ccc([N+](=O)[O-])cc2)CC1 | 67* | . | -6.5* | -7 | -9 | . | 0.049*
